Source: the supplement of paper PMC13380429

Experiments:
[1] = system: Vero E6 infected with SARS-CoV-2; assay: morphology score (similarity to uninfected cells); higher = more like uninfected cells; settings: 24 h
[2] = system: Vero E6 infected with SARS-CoV-2; assay: SARS-CoV-2 infection rate relative to infected DMSO; higher = more infection, active = 60 or less; settings: 24 h

Structure (SMILES)	morphology score [1]	SARS-CoV-2 infection rate [2]
COC(=O)CC[C@@H]1N=C(c2ccccn2)c2cc(Br)ccc2-n2c(C)cnc21 [remimazolam] (10 µM)	0.132	95% (inactive)
COc1ccc(S(=O)(=O)Nc2c(C)cc(C)cc2C)cc1 (10 µM)	0.217	80.5% (inactive)
O=C(Nc1cc(-c2ccccc2)nn1-c1ccccc1F)c1ccc([N+](=O)[O-])cc1 (10 µM)	0.233	93.5% (inactive)
Cc1cc(NC(=O)Nc2ccc(N(C)C)cc2)c2cc(F)cc(F)c2n1 (10 µM)	0.204	99% (inactive)
Oc1cc2c(cc1O)[C@@H]1c3ccc(O)c(O)c3OC[C@]1(O)C2 [hematoxylin] (10 µM)	-0.0601	114% (inactive)
C[C@H]1CCC/C=C/[C@@H]2C[C@H](O)C[C@H]2[C@H](O)/C=C/C(=O)O1 [brefeldin-A] (0.833333 µM)	0.0397	107% (inactive)
O=C1NCCN1c1ncc([N+](=O)[O-])s1 [niridazole] (10 µM)	0.233	95% (inactive)
O[C@H]([C@H](O)[C@@H]1CO1)[C@H]1CO1 [dianhydrogalactitol] (10 µM)	-0.0725	114% (inactive)
CC[C@@H]([C@H](C)O)n1ncn(-c2ccc(N3CCN(c4ccc(OC[C@@H]5CO[C@@](Cn6cncn6)(c6ccc(F)cc6F)C5)cc4)CC3)cc2)c1=O [posaconazole] (0.833333 µM)	0.204	102% (inactive)
Cc1ccc(/C(=C\CN2CCCC2)c2cccc(/C=C/C(=O)O)n2)cc1 [acrivastine] (10 µM)	-0.036	104% (inactive)
